Assay results from PubChem BioAssay (NCATS).
Where “and” joins values, the source holds several entries; their conditions need not be identical. Identical values can stand only once. Results filed as inconclusive are left out. Where a call stands in place of a potency, no number is given. Calls of active or inactive are those of the source. Calls follow the shape of the dose curve; as a rule, active = well fitted cell-killing curve with a large enough effect; inconclusive = small, poorly fitted or top-dose-only effect; inactive = flat fitted curve, though single readings scatter.

Test: Cell Viability - LYMP2-016 (AID 984); also: nearly all actives have a fitted effect of over 55% in size
Conditions: LYMP2-016 lymphoblastoid cell viability, qHTS; series mostly up to 92.2 µM
Description: NIH Chemical Genomics Center [NCGC]
NIH Molecular Libraries Screening Centers Network [MLSCN]
National Institutes of Environmental Health Sciences [NIEHS]
National Toxicology Program [NTP]
We have developed a 1536-well cell-based assay for quantitative high throughput screening (qHTS) against a number of cell lines to determine in vitro cytotoxicity of small molecules. This particular assay uses a human lymphoblastoid cell line (LYMP2-016) purchased from Coriell Institute for Medical Research.
NCGC Assay Protocol Summary:
The CellTiter-Glo luminescent cell viability assay (Promega) is a homogeneous method to measure the number of viable cells in culture. The end point readout of this assay is based on quantitation of intracellular ATP, an indicator of metabolic activity, using the luciferase reaction. Luciferase catalyzes the oxidation of beetle Luciferin to oxyluciferin and light in the presence of ATP. The luminescent signal is proportional to amount of ATP present.
Using the CellTiter-Glo luminescent cell viability assay, the amount of cellular ATP was measured in the lymphoblastoid cell line with complete culture medium following compound treatment for 24 hours. The assay was performed in opaque white Kalypsys 1536-well plates. In the screen, tetraoctylammonium bromide was used as positive control. Library compounds were measured for their ability to cause acute toxicity in the cell line, as reflected by a decrease in intracellular ATP levels, in a concentration-dependent manner. […] AC50 values were determined from concentration-response data modeled with the standard Hill equation.
qHTS protocol for CellTiter Glo lymphoblastoid cellular assay
[Step] [Parameter] [Value] [Description]
1. Reagent; 5 uL; 2500 lymphoblastoid cells/well
2. Time; 5 hr; 37 C incubation
4. Controls; 23 nL; Tetraoctylammonium bromide 6.4pM to 92 uM
5. Time; 24 hr; 37 C incubation
6. Reagent; 5 uL; CellTiter Glo reagent
7. Time; 30 min; Room Temperature
8. Detection; Luminescence; Viewlux plate reader
Keywords: cell viability, cytotoxicity, lymphoblastoid cell line, luminescence, NTPHTS, NTPHTS_NCGC, NIEHS, DSSTox, MLSMR, MLSCN, NIH Roadmap, qHTS, NCGC
Potency is read from the fitted curve at half-maximal effect.

Structure (SMILES) | Potency
C=C(C)C1CC=C(C)C(O)C1 (stereo not given) | inactive
CCCCCCCCO | inactive
CC1(C)CC(N=C=O)CC(C)(CN=C=O)C1 (stereo not given) | inactive
COCC(=O)O | inactive
CCCCOCCO | inactive
CCCCCCCCCCCCCCC1CO1 (stereo not given) | inactive
O=C(O)c1ccccc1 | inactive
COC(=O)CCCCC(=O)OC | inactive
O=C1CCc2ccccc2O1 | inactive
CCC(C)c1ccccc1O (stereo not given) | inactive
c1ccc2scnc2c1 | inactive
COc1ccc2nc(N)sc2c1 | inactive
C1OCOCO1 | inactive
C=Cc1ccccc1Cl | inactive
CCCCCCCCCCCCCC(=O)O | inactive
CN(C)C=O | inactive
Cc1c(N=C=O)cccc1N=C=O | inactive
COc1c2ccoc2cc2oc(=O)ccc12 | inactive
Cc1cccc([N+](=O)[O-])c1C | inactive
C=CCOC(=O)c1ccccc1C(=O)OCC=C | inactive

Structure (SMILES) | Potency
COc1ccc(/C=C/c2cc(OC)cc(=O)o2)cc1 | inactive
Cc1ccc([N+](=O)[O-])c(C)c1 | inactive
COC(=O)c1ccc(C)cc1 | inactive
Cc1ccc(N)c([N+](=O)[O-])c1 | inactive
c1ccccc1 | inactive
CCCCC(CC)CN (stereo not given) | inactive
CC1=C2[C@H](/C=C(\C)C(=O)O)CC[C@@H](C)[C@H]2CC1 | inactive
C=CC(=O)OCCOCCOCCOCCOC(=O)C=C | 20 µM (active) and 15.8 µM (active)
O=S(=O)(O)c1ccccc1 | inactive
C=CCc1ccc(OC)c(OC)c1 | inactive
CCC(O)OC(O)CC (stereo not given) | inactive
Clc1cc(Cl)c(Cl)cc1Cl | inactive
C/C=C\c1ccc(OC)cc1 | inactive
C=CC(=C)CCC=C(C)C | inactive
O=C(O)CC(C(=O)O)C(CC(=O)O)C(=O)O (stereo not given) | inactive
O=C(/C=C/c1ccc(O)c(O)c1)O[C@@H](C(=O)O)[C@@H](OC(=O)/C=C/c1ccc(O)c(O)c1)C(=O)O | inactive
COc1cc(/C=C/c2ccccc2)oc(=O)c1 | inactive
c1ccc2c(c1)[nH]c1ccccc12 | inactive
S=C1NC=NC2N=CNC12 (stereo not given) | inactive
OCCNCCO | inactive
